Four compounds from PubChem BioAssay (EPA / NIEHS) can be followed below.

Activity calls are given as the source filed them. The calls were made as follows: active = hit-call score of the fitted dose curve at least 0.9, where 1 is the maximum; inactive = score below 0.9.

Common to all, as to details: mRNA level, 48 h; actives raise or lower the signal
Read-out in experiment [1]: ABC Transporter (ABCB11), ABCB11 (gene 8647)
Description: LTEA_HepaRG_ABCB11: Life Technologies and Expression Analysis (LTEA) Assay for ABC Transporter (ABCB11) using HepaRG (AID 2283463). An outline of the steps: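 ABCB11 transcript levels are read by Fluidigm TaqMan qRT-PCR after 48 h chemical treatment of human HepaRG cells. Concentrations span 100 uM downward in half-log steps with 0.5% DMSO; gain or loss is fitted against DMSO controls.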

Read-out in experiment [2]: ABC Transporter (ABCC2), ABCC2 (gene 1244)
Description: LTEA_HepaRG_ABCC2: Life Technologies and Expression Analysis (LTEA) Assay for ABC Transporter (ABCC2) using HepaRG (AID 2283464). An outline of the steps: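 qRT-PCR (TaqMan, Fluidigm array) read-out of ABCC2 mRNA, normalized to three housekeeping genes. Differentiated HepaRG cells were treated 48 h in serum-free induction medium with 8-point half-log series from 100 uM in 0.5% DMSO; curves fitted bidirectionally relative to DMSO.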

Read-out in experiment [3]: Broad substrate specificity ATP-binding cassette transporter ABCG2 (Homo sapiens) (UniProt Q9UNQ0)
Description: LTEA_HepaRG_ABCG2: Life Technologies and Expression Analysis (LTEA) Assay for ABC Transporter (ABCG2) using HepaRG (AID 2283465). A digest of the protocol:
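Read-out is ABCG2 mRNA induction or loss quantified by qRT-PCR after 48 h chemical treatment of human HepaRG cells, normalized to three housekeeping genes. Concentrations reached 100 uM top in half-log steps; fitting was bidirectional against 0.5% DMSO.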

Read-out in experiment [4]: ATP-citrate lyase (ACLY), ACLY (gene 47)
Description: LTEA_HepaRG_ACLY: Life Technologies and Expression Analysis (LTEA) Assay for ATP-citrate lyase (ACLY) using HepaRG (AID 2283466). An outline of the steps:
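HepaRG, 48 h exposure, 8-pt half-log dilutions (top 100 uM), 0.5% DMSO. Readout: ACLY mRNA, TaqMan qRT-PCR, housekeeping-normalized (ACTB/GAPDH/POLR2A). Bidirectional curve fit vs DMSO.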

Read-out in experiment [5]: Peroxisomal acyl-coenzyme A oxidase 1 (ACOX1) gene, ACOX1 (gene 51)
Description: LTEA_HepaRG_ACOX1: Life Technologies and Expression Analysis (LTEA) Assay for Peroxisomal acyl-coenzyme A oxidase 1 (ACOX1) gene using HepaRG (AID 2283467). An outline of the steps: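 Measured by qRT-PCR against three housekeeping genes: ACOX1 transcript change in human HepaRG cells after 48 h dosing. Concentrations ran up to 100 uM in half-log steps. Curves were fitted bidirectionally relative to 0.5% DMSO.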

Read-out in experiment [6]: Alkaline Phosphatase, Placental (ALPP) gene, ALPP (gene 250)
Briefly: LTEA_HepaRG_ALPP: Life Technologies and Expression Analysis (LTEA) Assay for Alkaline Phosphatase, Placental (ALPP) gene using HepaRG (AID 2283468).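 As to AC50: differentiated human HepaRG liver cells in serum-free induction medium.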 A digest of the protocol:
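qRT-PCR readout of ALPP mRNA (Fluidigm TaqMan), normalized to ACTB/GAPDH/POLR2A, after 48 h chemical exposure of HepaRG cells; 8-point half-log series, top 100 uM, 0.5% DMSO vehicle. Bidirectional curve fit versus DMSO baseline.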

Read-out in experiment [7]: Bcl-2 (BAD) gene, BAD (gene 572)
Description: LTEA_HepaRG_BAD: Life Technologies and Expression Analysis (LTEA) Assay for Bcl-2 (BAD) gene using HepaRG (AID 2283469). A digest of the protocol: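 BAD transcript change, measured by qRT-PCR against three housekeeping genes and fitted in both directions relative to 0.5% DMSO, after 48 h chemical treatment of human HepaRG liver cells at concentrations up to 100 uM.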

Read-out in experiment [8]: Bcl-2 (BAX) gene, BAX (gene 581)
Description: LTEA_HepaRG_BAX: Life Technologies and Expression Analysis (LTEA) Assay for Bcl-2 (BAX) gene using HepaRG (AID 2283470). A digest of the protocol:
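Concentration-response endpoint fitted in both directions relative to 0.5% DMSO vehicle. Human HepaRG cultures receive test chemicals for 48 h at up to 100 uM; BAX mRNA is quantified by qRT-PCR against housekeeping genes.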

Read-out in experiment [9]: adenosine kinase (ADK) gene, ADK (gene 132)
Briefly: LTEA_HepaRG_ADK: Life Technologies and Expression Analysis (LTEA) Assay for adenosine kinase (ADK) gene using HepaRG (AID 2283471). A digest of the protocol: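 HepaRG (human liver), 48 h chemical exposure, 8-pt half-log series, top 100 uM, 0.5% DMSO vehicle. Readout: ADK mRNA by qRT-PCR vs housekeeping genes; bidirectional curve fit relative to DMSO baseline.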

Read-out in experiment [10]: Alpha-fetoprotein (AFP) gene, AFP (gene 174)
Briefly: LTEA_HepaRG_AFP: Life Technologies and Expression Analysis (LTEA) Assay for Alpha-fetoprotein (AFP) gene using HepaRG (AID 2283472). A digest of the protocol:
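After a 48 h plating period, cells are moved to serum-free induction medium and dosed in duplicate (100 uM maximum, half-log dilutions, 0.5% DMSO) for another 48 h. Total RNA goes to TaqMan qRT-PCR; AFP signal is housekeeping-normalized.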

Read-out in the next experiment: BCL2L11 (gene 10018)
Briefly: LTEA_HepaRG_BCL2L11: Life Technologies and Expression Analysis (LTEA) Assay for Bcl-2 (BCL2L11) gene using HepaRG (AID 2283473). An outline of the steps:
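HepaRG, 48 h exposure, 8-pt half-log series from 100 uM in 0.5% DMSO, duplicates; qRT-PCR (Fluidigm TaqMan) for BCL2L11, housekeeping-normalized; bidirectional curve fit relative to DMSO baseline.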

Read-out in experiment [11]: Apolipoprotein A-V (APOA5) gene, APOA5 (gene 116519)
Briefly: LTEA_HepaRG_APOA5: Life Technologies and Expression Analysis (LTEA) Assay for Apolipoprotein A-V (APOA5) gene using HepaRG (AID 2283474). A digest of the protocol: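 HepaRG, 48 h chemical exposure in serum-free induction medium, 8-pt half-log series (top 100 uM), 0.5% DMSO vehicle, duplicates. Readout: APOA5 mRNA by qRT-PCR, housekeeping-normalized; bidirectional fit vs DMSO baseline.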

Read-out in experiment [12]: Apoptosis regulator Bcl-2 (Homo sapiens) (UniProt P10415)
Briefly: LTEA_HepaRG_BCL2: Life Technologies and Expression Analysis (LTEA) Assay for Bcl-2 gene using HepaRG (AID 2283475). A digest of the protocol: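 Expression change of BCL2 mRNA in HepaRG after 48 h dosing, quantified by TaqMan qRT-PCR against three endogenous controls. Concentration-response used eight points up to 100 uM, vehicle 0.5% DMSO.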

Read-out in experiment [13]: Bcl-2 (BID) gene, BID (gene 637)
Briefly: LTEA_HepaRG_BID: Life Technologies and Expression Analysis (LTEA) Assay for Bcl-2 (BID) gene using HepaRG (AID 2283476). An outline of the steps:
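Gain or loss of BID expression is fitted relative to 0.5% DMSO vehicle. Human HepaRG liver cells received a 48 h chemical exposure over an eight-point concentration range.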

Read-out in another experiment: Caspase-3 (Homo sapiens) (UniProt P42574)
Description: LTEA_HepaRG_CASP3: Life Technologies and Expression Analysis (LTEA) Assay for cysteine-aspartic acid protease (CASP3) using HepaRG (AID 2283477). An outline of the steps:
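HepaRG, 48 h exposure, 8 conc. (top 100 uM, half-log steps, duplicate), 0.5% DMSO vehicle; qRT-PCR of CASP3 transcript, housekeeping-normalised (ACTB/GAPDH/POLR2A); bidirectional curve fit vs DMSO baseline.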

Read-out in experiment [14]: Cytochrome P450 (CYP24A1), CYP24A1 (gene 1591)
Briefly: LTEA_HepaRG_CYP24A1: Life Technologies and Expression Analysis (LTEA) Assay for Cytochrome P450 (CYP24A1) using HepaRG (AID 2283478). An outline of the steps: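 qRT-PCR read-out: CYP24A1 transcript levels normalized to three housekeeping genes, bidirectional curve fits against 0.5% DMSO baseline. Human HepaRG cells treated 48 h with chemicals at eight concentrations from 100 uM in half-log steps.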

Read-out in experiment [15]: Cytochrome P450 (CYP1A2), CYP1A2 (gene 1544)
Description: LTEA_HepaRG_CYP1A2: Life Technologies and Expression Analysis (LTEA) Assay for Cytochrome P450 (CYP1A2) using HepaRG (AID 2283479). A digest of the protocol: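 HepaRG, 48 h exposure, top 100 uM, half-log 8-pt, 0.5% DMSO vehicle, duplicates. Readout: TaqMan qRT-PCR of CYP1A2 mRNA, housekeeping-normalized (ACTB/GAPDH/POLR2A). Gain/loss fit relative to DMSO baseline.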

Read-out in experiment [16]: Cytochrome P450 (CYP2B6), CYP2B6 (gene 1555)
Description: LTEA_HepaRG_CYP2B6: Life Technologies and Expression Analysis (LTEA) Assay for Cytochrome P450 (CYP2B6) using HepaRG (AID 2283481). A digest of the protocol: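 Read-out is CYP2B6 mRNA by TaqMan qRT-PCR, normalized to three housekeeping genes and fitted bidirectionally against 0.5% DMSO baseline. Human HepaRG cells received test chemicals for 48 h, top concentration 100 uM, half-log dilutions.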

Read-out in experiment [17]: cysteine-aspartic acid protease (CASP8), CASP8 (gene 841)
Briefly: LTEA_HepaRG_CASP8: Life Technologies and Expression Analysis (LTEA) Assay for cysteine-aspartic acid protease (CASP8) using HepaRG (AID 2283480). An outline of the steps:
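HepaRG, 48 h exposure, duplicate wells; 8 conc, half-log from 100 uM, 0.5% DMSO. Serum-free induction medium. CASP8 mRNA by TaqMan qRT-PCR, norm. ACTB/GAPDH/POLR2A; gain/loss fitted vs DMSO.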

Read-out in experiment [18]: Cytochrome P450 2C19 (Homo sapiens) (UniProt P33261)
Description: LTEA_HepaRG_CYP2C19: Life Technologies and Expression Analysis (LTEA) Assay for CYP2C19 using HepaRG (AID 2283482). An outline of the steps:
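HepaRG, 48 h chemical exposure, 8-pt half-log series from 100 uM in 0.5% DMSO, duplicates. Readout: CYP2C19 mRNA by TaqMan qRT-PCR, housekeeping-normalized. Bidirectional fit vs DMSO baseline; phenobarbital 1mM as induction control.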

Chain of Cytochrome P450 2C19 (Homo sapiens) (P33261 whole entry, looked up): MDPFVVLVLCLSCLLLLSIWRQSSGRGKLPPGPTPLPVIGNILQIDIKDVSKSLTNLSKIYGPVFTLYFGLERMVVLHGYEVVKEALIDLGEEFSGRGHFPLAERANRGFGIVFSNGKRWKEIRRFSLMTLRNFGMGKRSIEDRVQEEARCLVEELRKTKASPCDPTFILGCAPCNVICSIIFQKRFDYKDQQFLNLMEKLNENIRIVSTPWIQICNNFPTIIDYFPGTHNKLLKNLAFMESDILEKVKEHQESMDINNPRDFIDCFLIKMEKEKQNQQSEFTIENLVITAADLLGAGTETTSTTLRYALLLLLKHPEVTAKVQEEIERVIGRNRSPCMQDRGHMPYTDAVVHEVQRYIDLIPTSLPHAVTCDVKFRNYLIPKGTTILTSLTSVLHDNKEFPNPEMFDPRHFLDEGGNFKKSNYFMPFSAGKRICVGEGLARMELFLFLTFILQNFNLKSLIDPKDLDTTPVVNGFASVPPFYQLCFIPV
Chain of Apoptosis regulator Bcl-2 (Homo sapiens) (P10415 whole entry, looked up): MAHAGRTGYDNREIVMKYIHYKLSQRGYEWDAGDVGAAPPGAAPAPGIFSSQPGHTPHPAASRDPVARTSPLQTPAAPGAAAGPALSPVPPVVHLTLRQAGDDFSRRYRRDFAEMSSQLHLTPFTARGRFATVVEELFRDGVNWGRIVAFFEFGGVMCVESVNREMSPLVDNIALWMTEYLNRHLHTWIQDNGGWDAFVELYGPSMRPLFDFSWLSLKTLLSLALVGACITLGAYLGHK
Chain of Broad substrate specificity ATP-binding cassette transporter ABCG2 (Homo sapiens) (Q9UNQ0 whole entry, looked up): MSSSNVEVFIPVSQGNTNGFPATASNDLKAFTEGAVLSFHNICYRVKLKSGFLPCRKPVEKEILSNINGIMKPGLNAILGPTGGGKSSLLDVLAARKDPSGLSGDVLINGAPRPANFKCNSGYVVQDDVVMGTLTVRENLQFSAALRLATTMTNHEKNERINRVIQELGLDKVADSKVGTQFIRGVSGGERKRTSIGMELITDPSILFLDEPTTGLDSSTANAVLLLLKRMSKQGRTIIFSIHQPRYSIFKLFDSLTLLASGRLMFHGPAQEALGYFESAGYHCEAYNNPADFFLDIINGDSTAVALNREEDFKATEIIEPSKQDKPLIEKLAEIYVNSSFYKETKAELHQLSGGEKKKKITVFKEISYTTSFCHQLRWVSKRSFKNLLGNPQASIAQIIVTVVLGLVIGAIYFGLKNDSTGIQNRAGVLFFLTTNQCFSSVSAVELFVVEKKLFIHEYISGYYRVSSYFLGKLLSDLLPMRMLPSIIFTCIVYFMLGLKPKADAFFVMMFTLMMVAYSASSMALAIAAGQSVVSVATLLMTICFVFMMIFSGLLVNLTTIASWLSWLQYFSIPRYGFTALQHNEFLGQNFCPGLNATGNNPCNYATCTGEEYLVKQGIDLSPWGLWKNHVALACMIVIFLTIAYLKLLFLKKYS
Chain of Caspase-3 (Homo sapiens) (P42574 whole entry, looked up): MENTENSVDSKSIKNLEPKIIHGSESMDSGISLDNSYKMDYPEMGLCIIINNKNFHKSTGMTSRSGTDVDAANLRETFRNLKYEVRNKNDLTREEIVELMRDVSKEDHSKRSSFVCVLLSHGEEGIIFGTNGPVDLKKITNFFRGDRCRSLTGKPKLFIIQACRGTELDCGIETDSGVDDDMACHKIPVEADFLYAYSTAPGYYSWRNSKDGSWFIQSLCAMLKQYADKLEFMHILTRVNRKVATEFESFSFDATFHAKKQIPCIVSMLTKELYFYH

As to `CC[C@H](C)C(=O)O[C@H]1C[C@@H](C)C=C2C=C[C@H](C)[C@H](CC[C@@H]3C[C@@H](O)CC(=O)O3)[C@H]21`, the AC50 is 50 µM (active) in experiment [1], 14.8 µM (active) in experiment [4], 9.92 µM (active) in experiment [11] and 6.18 µM (active) in experiment [15]. In addition, the compound was classed as inactive in [2], in experiment [3], in [5], in [6], in experiment [7] and in experiment [8]. Moreover, the outcome (in experiment [9]; in experiment [10]; in the experiment with BCL2L11 (gene 10018); in experiment [12]; in experiment [13]; with Caspase-3 (Homo sapiens)) was inactive. Moreover, the outcome in experiment [14] and in experiment [16] was inactive.
Regarding `CCOCCO`, the result in experiment [1], in experiment [2], in [3], in experiment [4], in experiment [5] and in [6] was inactive. Further, the result (in experiment [7]; in [8]; in experiment [9]; in [10]; with BCL2L11 (gene 10018); in [11]) was inactive. Also, the compound was classed as inactive (in [12]; in experiment [13]; with Caspase-3 (Homo sapiens); in [14]; in experiment [15]; in experiment [17]). The compound was classed as inactive in [16] and in [18].
Regarding `CC1(C)C(=O)N(Br)C(=O)N1Br`, the compound was classed as inactive in [1], in [2], in [3], in experiment [4], in experiment [5] and in experiment [6]. Further, the call (in experiment [7]; in [8]; in experiment [9]; in [10]; in the experiment with BCL2L11 (gene 10018); in experiment [11]) was inactive. The compound was classed as inactive (in experiment [12]; in experiment [13]; in the experiment with Caspase-3 (Homo sapiens); in experiment [14]; in experiment [18]). Also, the half-maximal activity concentration (AC50) in [15] was 37.5 µM (active); in experiment [16], 7.06 µM (active).
As for `CC[C@H]1CC[C@H](NCc2cc3c(cc2OC)[C@H]2C[C@H]2C(=O)N3C)[C@H](c2ccccc2)N1`, the call in [1], in experiment [3], in [4], in experiment [5], in [7] and in experiment [8] was inactive. Besides, the compound was called inactive (in experiment [9]; in [11]; in [12]; in [13]; in the experiment with Caspase-3 (Homo sapiens); in experiment [14]). Besides, the AC50 in experiment [2] was 50 µM (active); in experiment [6] it was 75.7 µM (active); in experiment [10], 50 µM (active); with BCL2L11 (gene 10018), 31.7 µM (active); in experiment [15], 33.8 µM (active); in [16], 11.7 µM (active). In addition, in experiment [18], the AC50 is 10.8 µM (active).

As a reminder, the AC50 is the concentration giving half of the maximal activity seen.
